Test results as given in PubChem BioAssay (Tox21).
Inconclusive results are not listed. Activity calls are given as the source filed them. Unless noted, calls follow the shape of the dose curve; as a rule, active = well fitted curve in the direction sought with a large enough effect in the repeat runs; inconclusive = weak or mixed curves; inactive = no such curve, though single readings can be large; an effect the other way counts as inactive or inconclusive.

Columns and labels:
[1] = qHTS assay for small molecule agonists of the p53 signaling pathway (AID 651631; calls by dose curve; also: nearly all actives have a fitted effect of over 15% in size)
In short: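 Stably transfected HCT-116 cells (beta-lactamase behind p53 response elements) get compounds after a 5 h settling period; 16 h later at 37 °C, FRET substrate is loaded and fluorescence read after 2 h.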

[2] = qHTS assay for small molecules that induce genotoxicity in human embryonic kidney cells expressing luciferase-tagged ATAD5 (AID 651632); also: nearly all actives have a fitted effect of over 15% in size
In short: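 Increased luciferase signal from ATAD5-tagged reporter cells indicates DNA-damage-driven ATAD5 induction. HEK293T cells are treated for 16 hr at 37C before detection with Amplite.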

[3] = qHTS assay for small molecule agonists of the p53 signaling pathway - cell viability (AID 651633; calls by dose curve;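 also: p53RE-bla HCT reporter cells with a stable beta-lactamase p53 reporter; nearly all actives have a fitted effect of over 30% in size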)
In short: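 p53RE-bla cells were treated with compound for 16 hours at 37 C. Cytotoxicity was then measured as CellTiter-Glo luminescence after 30 min at room temperature.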

[4] = qHTS assay for small molecules that induce genotoxicity in human embryonic kidney cells expressing luciferase-tagged ATAD5 - cell viability (AID 651634; calls by dose curve; also: nearly all actives have a fitted effect of over 25% in size)
In short: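 Cytotoxicity counterscreen in HEK293T cells bearing an ATAD5-luciferase reporter: live-cell protease activity measured by CellTiter-Fluor fluorescence after 15.5 hr compound exposure.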

[5] = qHTS assay for small molecule disruptors of the mitochondrial membrane potential - cell viability (AID 720634; calls by dose curve;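 also: human HepG2 liver cancer cells; nearly all actives have a fitted effect of over 20% in size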)
In short: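 After overnight attachment at 37 C, HepG2 cells received compound or DMSO vehicle for 1 hr. Viability is then taken from ATP-driven luminescence following a 30 min room-temperature CellTiter-Glo step.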

[6] = qHTS assay for small molecule disruptors of the mitochondrial membrane potential (AID 720635)
In short: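 HepG2 cells exposed to compound 1 hr at 37C, then Mito-MPS dye 30 min. Ratio read of aggregate (540/590 nm) versus monomer (490/535 nm) fluorescence.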

[7] = qHTS assay to test for compound auto fluorescence at 590 nm (red) in HepG2 cells (AID 720674)
In short: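 Seeding: 2,000 HepG2 cells/well, MEM/10% FBS, overnight 37 C. Dosing: compound vs DMSO. Incubation: 1 hr, 37 C, 5% CO2. Read: fluorescence 540 ex/590 em, Rose Bengal sodium as red reference.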

[8] = qHTS assay to test for compound auto fluorescence at 535 nm (green) in HepG2 cells (AID 720675)
[9] = qHTS assay to test for compound auto fluorescence at 460 nm (blue) in HEK293 cells (AID 720678)
In short: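 Blue-channel (Ex/Em 405/460 nm) intensity measured in HEK293 cultures after overnight compound exposure at 37C; signal expressed relative to triamterene. Cells plated 2,000 per well in 10% dialyzed FBS medium and allowed 4-5 hr to attach.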

[10] = qHTS assay to test for compound auto fluorescence at 590 nm (red) in HEK293 cells (AID 720679)
In short: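 Red-channel autofluorescence (Ex/Em 540/590 nm; Rose Bengal sodium reference) was measured after overnight 37C, 5% CO2 exposure of attached HEK293 cells, 2,000 per well in medium with 10% dialyzed FBS.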

[11] = qHTS assay to test for compound auto fluorescence at 535 nm (green) in HEK293 cells (AID 720680)
[12] = qHTS assay to test for compound auto fluorescence at 460 nm (blue) in HEK293 cell free culture (AID 720681)
In short: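 Compounds were added to cell-free DMEM with 10% FBS and fluorescence read directly. The blue channel used 405 nm excitation and 460 nm emission, with triamterene as the reference fluorophore.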

[13] = qHTS assay to test for compound auto fluorescence at 535 nm (green) in HEK293 cell free culture (AID 720682)
In short: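 Using fluorescein as calibrant, autofluorescence was quantified at 485/535 nm in cell-free DMEM containing 10% FBS after pintool addition of compound or vehicle.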

[14] = qHTS assay to test for compound auto fluorescence at 590 nm (red) in HEK293 cell free culture (AID 720683)
In short: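 Cell-free wells of DMEM with 10% FBS received compound, and intrinsic fluorescence was read at excitation/emission 540/590 nm. Values expressed as equivalence to Rose Bengal sodium.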

[15] = qHTS assay to test for compound auto fluorescence at 460 nm (blue) in HepG2 cell free culture (AID 720685)
In short: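 Compound (23 nL) or DMSO pinned into cell-free MEM with 10% FBS; blue fluorescence read at 405/460 nm excitation/emission, expressed as auto-fluorescence equivalency to triamterene.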

[16] = qHTS assay to test for compound auto fluorescence at 535 nm (green) in HepG2 cell free culture (AID 720686)
[17] = qHTS assay to test for compound auto fluorescence at 460 nm (blue) in HepG2 cells (AID 720687)
In short: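 HepG2 cells in MEM with 10% FBS, attached overnight at 37 C, were exposed to compound or DMSO for 1 hr at 37 C, 5% CO2. Blue fluorescence was read at 405/460 nm, with triamterene as reference fluorophore.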

[18] = target: Glucocorticoid receptor (Homo sapiens) (UniProt P04150); assay: qHTS assay to identify small molecule agonists of the glucocorticoid receptor (GR) signaling pathway (AID 720691; active = well fitted activation curve with a large enough effect in the signal ratio in the repeat runs, not every such curve was filed as active; the % refers to the signal ratio); conditions: GR-bla HeLa, beta-lactamase reporter ratio, 18 h; activation: at 62.4 µM (top of the series)
Glucocorticoid receptor (Homo sapiens), sequence (P04150 whole entry, looked up): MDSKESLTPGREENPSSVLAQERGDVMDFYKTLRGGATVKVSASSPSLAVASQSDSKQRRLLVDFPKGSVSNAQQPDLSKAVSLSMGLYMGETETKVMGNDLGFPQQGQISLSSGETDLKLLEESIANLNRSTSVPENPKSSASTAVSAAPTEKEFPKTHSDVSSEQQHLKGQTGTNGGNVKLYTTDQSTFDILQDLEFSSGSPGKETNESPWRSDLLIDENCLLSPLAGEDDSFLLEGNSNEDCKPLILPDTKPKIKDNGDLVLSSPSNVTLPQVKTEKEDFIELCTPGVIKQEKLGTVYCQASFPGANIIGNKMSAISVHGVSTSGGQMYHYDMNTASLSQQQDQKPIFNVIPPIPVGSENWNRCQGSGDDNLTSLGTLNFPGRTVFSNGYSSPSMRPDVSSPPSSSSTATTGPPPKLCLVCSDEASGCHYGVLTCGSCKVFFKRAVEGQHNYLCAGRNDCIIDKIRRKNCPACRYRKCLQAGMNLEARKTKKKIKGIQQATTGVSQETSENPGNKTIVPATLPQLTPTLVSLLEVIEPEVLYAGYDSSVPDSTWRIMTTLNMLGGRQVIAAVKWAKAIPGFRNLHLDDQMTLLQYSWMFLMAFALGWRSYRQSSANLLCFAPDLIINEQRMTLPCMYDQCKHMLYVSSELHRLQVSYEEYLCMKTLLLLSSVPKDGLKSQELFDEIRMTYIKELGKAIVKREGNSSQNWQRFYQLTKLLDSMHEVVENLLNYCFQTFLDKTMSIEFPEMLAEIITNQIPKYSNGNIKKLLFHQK
In short: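 Agonist mode in a HeLa line carrying a GRE-controlled beta-lactamase reporter. Compounds act for 18 h at 37 C before a 2 h room-temperature FRET substrate step and fluorescence reading.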

[19] = target: Glucocorticoid receptor (Homo sapiens) (UniProt P04150); assay: qHTS assay to identify small molecule antagonists of the glucocorticoid receptor (GR) signaling pathway (AID 720692; active = well fitted inhibition curve with a large enough effect in the signal ratio in the repeat runs, not every such curve was filed as active; the % refers to the signal ratio)
In short: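 Cells plated, rested 4 h at 37 C/5% CO2; compounds in DMSO pin-transferred; dexamethasone added to 5 nM final; 18 h at 37 C; B/G FRET substrate added, 2 h room temperature; fluorescence measured.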

[20] = qHTS assay to test for compound auto fluorescence at 590 nm (red) in HepG2 cell free culture (AID 720684)
In short: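 Compounds are added to culture medium (MEM, 10% FBS) lacking cells, then fluorescence is read at excitation 540 nm, emission 590 nm, with Rose Bengal sodium as the equivalency standard.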

Measured: Potency

Cc1c(O)c(=O)ccn1C
not listed: [20]
inactive: all other assays above

CSCC[C@H](NC(=O)[C@H](Cc1ccc(OS(=O)(=O)O)cc1)NC(=O)[C@@H](N)CC(=O)O)C(=O)NCC(=O)N[C@@H](Cc1c[nH]c2ccccc12)C(=O)N[C@@H](CCSC)C(=O)N[C@@H](CC(=O)O)C(=O)N[C@@H](Cc1ccccc1)C(N)=O
not listed: [18] | [19] | [20]
inactive: all other assays above

CC/C=C\C/C=C\C/C=C\C/C=C\C/C=C\C/C=C\CCC(=O)O
not listed: [16] | [19]
inactive: all other assays above

COc1c(O)cc2c(c1O)[C@@H]1O[C@H](CO)[C@@H](O)[C@H](O)[C@H]1OC2=O
not listed: [20]
inactive: all other assays above

CCc1ncnc2cc(OC)c(OC)cc12
not listed: [20]
inactive: all other assays above

CCOC(=O)[C@H](CCc1ccccc1)N[C@@H](C)C(=O)N1[C@H](C(=O)O)C[C@H]2CCCC[C@@H]21
not listed: [20]
inactive: all other assays above

CC(C)(C)C(=O)OCC(=O)[C@H]1CC[C@H]2[C@@H]3CCC4=CC(=O)CC[C@]4(C)[C@H]3CC[C@]12C
not listed: [13] | [18] | [19]
inactive: all other assays above

C=N[C@@H](C(=O)N[C@@H]1C(=O)N2[C@@H]1SC(C)(C)[C@@H]2C(=O)O)c1ccccc1
not listed: [18] | [19] | [20]
inactive: all other assays above

CC(C)NCC1CCc2cc(CO)c([N+](=O)[O-])cc2N1 (configuration not stated)
not listed: [20]
inactive: all other assays above

CC(=NCc1ccccc1)c1ccccc1O
not listed: [18] | [19] | [20]
inactive: all other assays above

CCCCCCCCCCCCCC(=O)OCC(COP(=O)([O-])OCC[N+](C)(C)C)OC(=O)CCCCCCCCCCCCC (configuration not stated)
not listed: [20]
inactive: all other assays above

O=P(O)(O)CP(=O)(O)O
not listed: [16] | [19]
inactive: all other assays above

Nc1nc(/C(=C/CC(=O)O)C(=O)N[C@@H]2C(=O)N3C(C(=O)O)=CCS[C@H]23)cs1
not listed: [16]
inactive: all other assays above
